Measured values reported in PubChem BioAssay (NCI).
Compounds without any hit were thinned out: in the full panel of roughly 79,000, 15% have a hit. A number with no mark means an inactive call. Active and inactive are the calls of the source. Cut-off read from the data, not from the text of the source: active = growth inhibition above about 70%; inactive = the rest.

Test: NCI Yeast Anticancer Drug Screen. Data for the bub3 strain (AID 167)
Settings: S. cerevisiae bub3 mutant strain, at 50.0 µM, active compounds read high
Outline: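 Part of a panel of yeast mutants defective in DNA damage repair or cell cycle regulation. Each strain is grown with compound, and inhibition is calculated relative to solvent-treated cultures.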

Compound	growth inhibition
Cn1c(COc2ccc(/C=N\NC(=O)c3ccc(C(=O)N/N=C/c4ccc(OCc5c[n+]6ccccc6n5C)cc4)cc3)cc2)c[n+]2ccccc12	1.6%
CC1(C)C(=NNC(=S)NN)C(C)(C)C1=NNC(=S)NN	46.5%
COc1ccc(Nc2ccnc3cc(Cl)ccc23)cc1CCN	-5.9%
CCOC(=O)C(C)c1nc2cc(F)c(F)cc2[nH]c1=O (stereo not given)	4.1%
Cc1ccc(/C(=C/CN2CC3CCC(CC3)C2)c2ccccc2)cc1	10.4%
O=C1CCCCc2cccc(O)c21	2.4%
CC(O)COC(C)COC(C)c1ccccc1 (stereo not given)	2.2%
COc1cc(\C=N/N=C/C=C/c2ccccc2)cc(OC)c1OC	38.4%
CN(C)C(=O)C1C2CCC(C3CC32)C1C(=O)N(C)C (stereo not given)	24.6%
Cc1n[nH]c2ccccc2c1=O	-23.6%
O=C(Nn1c(=S)[nH][nH]c1=S)c1ccccc1	-14.5%
C=CC(=O)NC1CCCCC1	-6.8%
OCC1CC(c2ccccc2)=NO1 (stereo not given)	-3.9%
CCOC(=O)c1[nH]c2ccsc2c1C[N+]1(C)CCCCC1	-0.85%
COc1ccccc1C(=O)Nc1c(C)cccc1Cl	-10%
ICC1OCOC2C(CI)OCOC12 (stereo not given)	4.75%

Test: NCI Yeast Anticancer Drug Screen. Data for the mlh1 rad18 strain (AID 175)
Settings: S. cerevisiae mlh1 rad18 strain growth inhibition; at 50.0 µM; active compounds read high
Outline: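 In this whole-cell yeast screen, a strain with altered DNA damage repair is challenged with compound, and its growth is measured against matched vehicle-treated controls.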

Compound	growth inhibition
CCCC(N)S(=O)(=O)O (stereo not given)	-11.2%
COC(=O)c1cc(-c2cccc3ccccc23)[nH]c(=O)c1C#N	21.9%
C1CCC(C(C2CCCCC2)C2CCCCC2)CC1	-11.3%
Cc1cccc(-n2c(-c3ccccc3)cs/c2=N\N=C2/CSC(=O)N2Cc2ccccc2)c1	-27.8%
CC(=O)N1CCC(=O)/C(=C/c2ccccc2)C1	44%
CCCNC(=O)N(CCN(C)C)S(=O)(=O)c1ccc(Cl)cc1	-17.4%
Cc1cccn2nnnc12	-10.8%
O=c1[nH]c(=O)n(C2OC(COP(=O)(O)OP(=O)(O)O)C(O)C2O)cc1F (stereo not given)	-7%
CCCc1cc2c3c(c(=O)oc2cc1O)CCCC3	96.4% (active)
COC(=O)c1ccccc1NC(=O)c1cccc(Cl)c1	23.7%
Cn1c2c(c3ccccc31)CCCC2	5.35%
O=c1[nH]nc(S(=O)(=O)N2CCCC2)c(=O)[nH]1	-13.2%
CC(C)(C)c1cc(C(=O)O)ccc1C(=O)O	-8.15%
Cn1ncc2c(NCCc3ccccc3)nc(Cl)nc21	30.2%
CNC(=O)N(C)c1cc(N(C)C)nc(OC)n1	-23.4%
O=C1c2ccccc2C(=O)N1CCc1ccccn1	-22.9%
O=C1OC(=O)C2CCC12 (stereo not given)	17.6%
CC(=O)NC1(C)C(=O)N=C(N)N=C1N (stereo not given)	8.8%
CC1OC(OC2C(OC(=O)[C@@H]3CC(C)(C)C[C@@H]4C5=CC[C@@H]6[C@@]7(C)C[C@H](O)[C@H](OC8OC(CO)C(O)C(O)C8O)[C@@](C)(CO)C7[C@H](O)C[C@@]6(C)[C@]5(C)C[C@@H](O)[C@H]43)OCC(O)C2O)C(O)C(O)C1O (stereo not given in full)	-49.7%
CC(NC(=O)C(CC(=O)OCc1ccccc1)NC(=O)OCc1ccccc1)c1ccccc1 (stereo not given)	-1.3%
C1CCC(N(CCN(C2CCCCC2)C2CCCCC2)C2CCCCC2)CC1	-11.9%
N=C1CCCC1C(=S)SCCC(N)=O (stereo not given)	6.15%
COC(=O)C(Cc1cc(OC)c(OC)c(OC)c1)(NC(=O)c1ccccc1)P(=O)(OC)OC (stereo not given)	-9.7%
CCCCCCCCCCCCCCCC(=O)OCC(COP(=O)(O)OC1CCC2(C)C(=CCC3C2CCC2(C)C(C(C)CCCC(C)C)CCC32)C1)OC(=O)CCCCCCCCCCCCCCC (stereo not given)	-4.8%
Cn1c(COc2ccc(/C=N\NC(=O)c3ccc(C(=O)N/N=C/c4ccc(OCc5c[n+]6ccccc6n5C)cc4)cc3)cc2)c[n+]2ccccc12	-36.8%
CC1(C)C(=NNC(=S)NN)C(C)(C)C1=NNC(=S)NN	38.7%
COc1ccc(Nc2ccnc3cc(Cl)ccc23)cc1CCN	-5.8%
CCOC(=O)C(C)c1nc2cc(F)c(F)cc2[nH]c1=O (stereo not given)	-19.4%
Cc1ccc(/C(=C/CN2CC3CCC(CC3)C2)c2ccccc2)cc1	-13.8%
